A selection: hits, their analogues and other compounds. The true share with any hit is near 3.5%.
Autofluor counter = counter-screen for toxin protease inhibitors: compound fluorescence; compound autofluorescence counterscreen, microsphere flow cytometry; hits give high values; fluorescence intensity (test concentration not listed); 360,000 tested, 3.1% active; in the data active = fluorescence intensity above about 16000; inconclusive = no clear call, values can overlap the other calls
BoNT A protease = inhibitors of Botulinum neurotoxin A light chain protease | multiplex microsphere protease substrate cleavage, flow cytometry | inhibition, % at 10 µM | 360,000 tested, 0.17% active; note: plate controls were buffer without enzyme for full effect and enzyme alone for no effect
BJeLR viability = BJeLR cell viability loss; BJeLR (HRASV12) viability, CellTiter-Glo ATP luminescence, 48 h; inhibition, % (concentration not given with the values); 300,000 tested, 0.17% active; AID 1554; in the data active = inhibition above about 50%; inconclusive = no clear call, values can overlap the other calls
BoNT F protease = blocks Botulinum neurotoxin F light chain protease; Multiplex microsphere protease cleavage assay, flow cytometry; inhibition, % at 10 µM; 360,000 tested, 0.22% active; in the data active = inhibition above about 35%, passing the limit was not always enough; inconclusive = no clear call, values can overlap the other calls; note: plate controls were buffer without enzyme for full effect and enzyme alone for no effect
Anthrax LF inh2 = anthrax lethal factor protease inhibition | P15917 | multiplex microsphere protease cleavage assay, LF | inhibition, % at 10 µM | 360,000 tested, 0.12% active | AID 588501; note: plate controls were buffer without enzyme for full effect and enzyme alone for no effect
Target sequence (P15917 whole entry, looked up): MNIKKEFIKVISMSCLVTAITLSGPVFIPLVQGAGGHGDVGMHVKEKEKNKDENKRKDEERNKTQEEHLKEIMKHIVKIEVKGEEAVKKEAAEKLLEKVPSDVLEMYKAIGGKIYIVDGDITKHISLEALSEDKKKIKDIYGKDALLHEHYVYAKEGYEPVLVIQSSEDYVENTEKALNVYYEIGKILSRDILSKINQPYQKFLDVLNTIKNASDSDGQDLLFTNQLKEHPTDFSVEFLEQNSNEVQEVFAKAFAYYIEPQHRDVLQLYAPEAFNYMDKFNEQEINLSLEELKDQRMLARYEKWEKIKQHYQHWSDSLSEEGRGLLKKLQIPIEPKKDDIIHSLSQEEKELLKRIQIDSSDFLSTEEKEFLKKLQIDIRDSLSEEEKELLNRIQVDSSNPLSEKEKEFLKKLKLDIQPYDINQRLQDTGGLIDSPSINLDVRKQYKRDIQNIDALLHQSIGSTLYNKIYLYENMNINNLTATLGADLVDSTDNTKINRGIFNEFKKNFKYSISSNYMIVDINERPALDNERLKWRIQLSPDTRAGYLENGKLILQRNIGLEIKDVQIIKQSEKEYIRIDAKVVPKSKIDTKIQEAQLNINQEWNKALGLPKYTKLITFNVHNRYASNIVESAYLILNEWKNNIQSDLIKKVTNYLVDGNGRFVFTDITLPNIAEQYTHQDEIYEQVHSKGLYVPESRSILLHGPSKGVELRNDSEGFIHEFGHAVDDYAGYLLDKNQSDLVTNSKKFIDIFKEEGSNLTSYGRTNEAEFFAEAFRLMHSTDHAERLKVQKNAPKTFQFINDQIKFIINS
* = called active by the depositor; ? = inconclusive; · = not tested or not shown. Cut-off read from the data, not from the text of the source, unless noted: active = inhibition above about 30%; inconclusive = no clear call, values can overlap the other calls; inactive = below that.

SMILES	Autofluor counter	BoNT A protease	BJeLR viability	BoNT F protease	Anthrax LF inh2
COc1ccc(/C=C2\CN(Cc3ccccc3)C/C(=C\c3ccc(OC)c(O)c3)C2=O)cc1O	5532	1	69*	-5	0
O=C(Nc1ccccc1)NC1CCCc2ccccc21 (configuration not stated)	2281	1	11	1	0
O=C(NC(=S)Nc1ccccn1)c1cccc([N+](=O)[O-])c1	·	·	1	·	·
Cc1ccc(NC(=O)Cc2nnc(SCC(=O)c3ccc(Br)cc3)n2C)cc1	21836*	0	-1	2	-6
Cn1cnc([N+](=O)[O-])c1Sc1ncccc1N	22024*	-1	2	-2	-1
CCS(=O)(=O)Nc1cccc(C2=NN(S(=O)(=O)c3ccccc3)C(c3cccs3)C2)c1 (configuration not stated)	22079*	-2	-2	-4	0
O=C(CCn1c(=O)[nH]c2ccsc2c1=O)N1CC(=O)N(CCc2ccccc2)C(=O)C1	23732*	?	-9	-6	0
COc1cc2[nH]c(=S)n(NC(=O)c3ccccc3)c(=O)c2cc1OC	16796*	-1	6	0	0
COC(=O)c1ccc2nc(-c3ccccc3)c(Cc3ccc(C)cc3)n2c1	6702	0	·	-9	-1
COc1cccc(CNC(=O)c2ccc(C3SCCS3)cc2)c1	5075	0	-7	2	-1
Cc1ccc(-c2csc(N)n2)s1	20327*	-2	-5	-1	0
Cc1cc(C)nc(SCC(=O)Nc2ccc(S(=O)(=O)NC(C)(C)C)cc2)n1	16067	?	15	-1	-1
CCOC(=O)Cn1c(-c2ccccn2)nc2ccccc21	2364	0	5	1	-2
CCOC(=O)c1sc2cc([N+](=O)[O-])cc(SCC(C)C)c2c1N	20038*	32*	-2	18	21
CNC(=S)NCc1ccc2[nH]c(C)cc2c1	3850	4	7	-29	-10
C=CCn1c(=S)sc2c(=O)[nH]cnc21	3494	-1	1	?	53*
COc1ccc(NC(=O)c2sc(=O)n(Cc3ccc4ccccc4c3)c2C)cc1OC	4845	0	·	-2	2
CCOC(=O)C1=C(C(=O)OCC)N(Cc2ccccc2)CCC1=O	3895	0	·	-7	0
CC(C)c1ccccc1NC(=O)Nc1nnc([C@H]2C[C@H](O)[C@@H](CO)O2)s1	3855	0	·	-2	-4
COc1cc(NC(=O)c2ccc3c(c2)OCO3)c2ncccc2c1	4102	0	2	3	-5
CCC(=O)Nc1cc(-c2nn(C)c(=O)c3ccccc23)ccc1OC	21426*	3	-14	3	0
OC(c1ccc(F)cc1)c1nc(-c2cnc3ccccc3c2)cs1 (configuration not stated)	3701	0	·	2	-6
COCCn1c(-c2ccc(Cl)cc2)nc2oc3cc(OC)ccc3c(=O)c2c1=O	6669	-1	-1	-8	-4
CCn1c(SCc2nc3ccccc3c(=O)[nH]2)nnc1-c1ccncc1	10286	0	2	-5	3
COc1ccc(C(CNC(=O)c2ccc(C)c(S(=O)(=O)N3CCCCC3)c2)N(C)C)cc1OC (configuration not stated)	4047	-1	3	-3	4
SMILES	Autofluor counter	BoNT A protease	BJeLR viability	BoNT F protease	Anthrax LF inh2
Cc1nc(NC(=O)c2cc3ccccc3o2)ccc1Br	?	-3	-2	-10	-3
CCCNC(=S)N1CCC(C(=O)c2ccc(F)cc2)CC1	3734	-1	-7	?	14
COCCOC(=O)N1CCCCC1c1cc(C(=O)Nc2cccc3c2CCCC3)no1 (configuration not stated)	3874	0	·	2	-4
O=C(CCCCCN1C(=O)c2ccccc2C1=O)Nc1ccc(S(=O)(=O)N2CCCCC2)cc1	21502*	?	-1	2	-1
CCC(=Nc1ccc(OC)cc1OC)c1c(O)n(C2CCCCC2)c(=O)[nH]c1=O	22084*	1	-1	-1	-1
COc1ccc(OC)c(CN2CCN(CC(=O)Nc3ccccc3C(=O)NC3CC3)CC2)c1	4174	0	·	-5	-2
CCOC(=O)c1ccc(OCC(=O)c2ccc(O)cc2O)cc1	3526	-1	-5	-1	1
CC(=O)Nc1ccc(NC(=O)c2ccccc2N(C)S(C)(=O)=O)cc1	24126*	-4	-11	-9	-2
Cc1ccccc1OCC(=O)Nc1ccc2c(c1)COC2=O	20173*	-1	-14	-2	2
CCCCn1c(O)c(C(CC)=Nc2ccc3c(c2)CCC3)c(=O)[nH]c1=O	16607*	8	0	9	-12
N#Cc1c(Nc2ccccc2)[n+]([O-])c2ccc(Cl)cc2[n+]1[O-]	3683	1	·	-14	-2
